Measurements: PubChem BioAssay (NCI)
The panel holds about 79,000 compounds, 15% with a hit somewhere; the sample as a whole holds those more often. Unmarked numbers belong to inactive results. Calls of active or inactive are those of the source. No stated cut-off is given here; in the data, active means growth inhibition above about 70%; inactive means the rest.

Assay: NCI Yeast Anticancer Drug Screen. Data for the cln2 rad14 strain (AID 165);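 further: 0% = growth equal to vehicle treated cultures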
Conditions: S. cerevisiae cln2 rad14 strain, at 50.0 µM, active compounds read high
Outline: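 Growth of compound-exposed yeast (cln2 rad14 genotype) measured and expressed as inhibition relative to vehicle.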

Row | SMILES | growth inhibition
1 | O=C1C(N=Nc2ccccc2)=C(O)C2C3C=CC(C3)C12 (stereo not drawn) | 99.3% (active)
2 | CC1CCCC(C(O)(C(=O)O)C2CCCC(C)C2)C1 (stereo not drawn) | 33.2%
3 | Cc1c(Cl)ccc2c1NC(=O)C2(O)CC(=O)c1ccc(Cl)cc1 (stereo not drawn) | 99.3% (active)
4 | Cc1cc2c(=O)[nH]c(N)nc2nc1C | 15.1%
5 | C=C1C(=O)O[C@@H]2C[C@@]3(C)CCC[C@H](C)C3=C[C@H]12 | 41.5%
6 | CCC(=NCCCCCCN=C(CC)c1cc(C)cc([N+](=O)[O-])c1O)c1cc(C)cc([N+](=O)[O-])c1O.[Fe] | 70.5% (active)
7 | CCCCN(CCCC)CC(O)c1cc(-c2ccc(Cl)cc2)nc2c(Cl)cccc12 (stereo not drawn) | 98.5% (active)
8 | COc1ccc2c(c1)CC/C(=C\c1ccc(OCCN(C)C)cc1)C2=O | 15.4%
9 | CCOC(=O)c1cc2c(nc1NCc1ccc(OC)c(OC)c1)/C(=C/c1ccccc1)CCCC2 | 80.2% (active)
10 | CSCS(=O)C[C@H](CO)NC(=O)/C=C/c1c(C)[nH]c(=O)[nH]c1=O (stereo partly drawn) | 62.7%
11 | CCOC(=O)c1c(N)sc2c1CCCCC2 | 27.6%
12 | Cc1cc(N)c(C)c2c1[nH]c1ccc(Br)cc12 | 17.7%
13 | N=C(N)Sc1ccc([N+](=O)[O-])cc1Cl | 84.5% (active)
14 | COc1c(OC)c(C2(O)C(=O)N(C)c3ccccc32)c(OC)c(OC)c1C1(O)C(=O)N(C)c2ccccc21 (stereo not drawn) | -0.05%
15 | Fc1cccc(NC(=S)SCc2ccc(Cl)cc2)c1 | 99.5% (active)
16 | Cc1ccc(/C=N/NS(=O)(=O)c2ccccc2)c(C)c1 | -25.8%
17 | CCCCCCCCCCCCNC(=O)C[n+]1cccc(C(=O)N(C)C)c1 | 24.6%
18 | CN(C)C(=S)/N=c1\ss/c(=N\S(=O)(=O)c2ccccc2)n1-c1ccccc1 | 9.6%
19 | O=C(NCCCl)Nc1c2ccccc2nc2ccccc12 | 31.4%
20 | COc1ccccc1NC(=O)/C(=C/c1ccccc1)C(C)=O | 49.1%

Row | SMILES | growth inhibition
21 | Oc1[nH]c2ccccc2c1N=NC(=S)NCc1ccccn1 | 90.5% (active)
22 | c1cc2c(cc1CCCCCCCCCCc1ccc3c(c1)CCC3)CCC2 | 79.8% (active)
23 | C=Cc1ccccc1C1(O)C=CC(OC)(OC)C=C1 | -2.15%
24 | CN(C)CC1CCc2c(ccc3ccccc23)C1=O (stereo not drawn) | 39.7%
25 | CCCCC(C)(C)OC(=O)Nc1ccc(Br)cc1 | 84.2% (active)
26 | O=C(Nc1ccc(F)c(Cl)c1)Oc1ccc(Br)cc1Br | 11.3%
27 | CCO/C=C1\N=C(C(O)(c2ccc(Cl)cc2)c2ccc(Cl)cc2)OC1=O | 44.5%
28 | O=C1c2ccccc2C(O)(c2ccccc2)c2c(Cl)cccc21 (stereo not drawn) | 75.2% (active)
29 | Nc1ccccc1-c1nc2c(ccc3ccccc32)[nH]1 | 24.6%
30 | CCCCCCCCCCCCCCNCCN | 88.7% (active)
31 | CC(C)CCCC(C)C1CCC2C3CC=C4OC(=O)CCC4(C)C3CCC12C (stereo not drawn) | 85.2% (active)
32 | CC(Br)C(=O)c1ccc2cc(Cl)c3ccccc3c2c1 (stereo not drawn) | -16.8%
33 | N#CSc1ccc2nc(NCO)sc2c1 | 96% (active)
34 | c1ccc2c3[nH]c(c2c1)=Nc1ccc(cc1)-c1nc2ccc(cc2o1)N=c1[nH]c(c2ccccc12)=Nc1ccc2nc(oc2c1)-c1ccc(cc1)N=3 | 84% (active)
35 | CCOc1ccc2nc(NC(=O)c3c/c(=N\NC(=O)C[N+](C)(C)C)c4ccc(O)cc4o3)sc2c1 | 98.6% (active)
36 | C[C@@H]1CC=C[C@@H](NC(=O)OCc2ccccc2)[C@H]1C=O | 15.7%
37 | O=C(/C=C/c1cccc([N+](=O)[O-])c1)CCl | 98.9% (active)
38 | CCC[CH2][Sn]([CH2]CCC)([O]C(=O)c1cccc(F)c1F)[O]C(=O)c1cccc(F)c1F | 88.7% (active)
39 | O=C(O)CCC(=O)NNc1ccccc1 | 83.2% (active)

Assay: NCI Yeast Anticancer Drug Screen. Data for the bub3 strain (AID 167)
Conditions: S. cerevisiae bub3 mutant strain, at 5.0 µM (retest, dose inferred, filed as 0.5), active compounds read high
Outline: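 In this screen, a yeast mutant lacking normal mitotic checkpoint function is challenged with compound. Relative growth versus vehicle gives the inhibition value.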

Row | SMILES | growth inhibition
40 | O=C1C(N=Nc2ccccc2)=C(O)C2C3C=CC(C3)C12 (stereo not drawn) | 1%
41 | CC1CCCC(C(O)(C(=O)O)C2CCCC(C)C2)C1 (stereo not drawn) | 14%
42 | Cc1c(Cl)ccc2c1NC(=O)C2(O)CC(=O)c1ccc(Cl)cc1 (stereo not drawn) | 14%
43 | Cc1cc2c(=O)[nH]c(N)nc2nc1C | -5%
44 | C=C1C(=O)O[C@@H]2C[C@@]3(C)CCC[C@H](C)C3=C[C@H]12 | 4%
45 | CCC(=NCCCCCCN=C(CC)c1cc(C)cc([N+](=O)[O-])c1O)c1cc(C)cc([N+](=O)[O-])c1O.[Fe] | -1%
46 | CCCCN(CCCC)CC(O)c1cc(-c2ccc(Cl)cc2)nc2c(Cl)cccc12 (stereo not drawn) | -4%
47 | COc1ccc2c(c1)CC/C(=C\c1ccc(OCCN(C)C)cc1)C2=O | 12%
48 | CCOC(=O)c1cc2c(nc1NCc1ccc(OC)c(OC)c1)/C(=C/c1ccccc1)CCCC2 | 49%
49 | CSCS(=O)C[C@H](CO)NC(=O)/C=C/c1c(C)[nH]c(=O)[nH]c1=O (stereo partly drawn) | 5%
50 | CCOC(=O)c1c(N)sc2c1CCCCC2 | -71%
51 | Cc1cc(N)c(C)c2c1[nH]c1ccc(Br)cc12 | -3%
52 | N=C(N)Sc1ccc([N+](=O)[O-])cc1Cl | 40%
53 | COc1c(OC)c(C2(O)C(=O)N(C)c3ccccc32)c(OC)c(OC)c1C1(O)C(=O)N(C)c2ccccc21 (stereo not drawn) | -3%
54 | Fc1cccc(NC(=S)SCc2ccc(Cl)cc2)c1 | 10%
55 | Cc1ccc(/C=N/NS(=O)(=O)c2ccccc2)c(C)c1 | 3%
56 | CCCCCCCCCCCCNC(=O)C[n+]1cccc(C(=O)N(C)C)c1 | -9%
57 | CN(C)C(=S)/N=c1\ss/c(=N\S(=O)(=O)c2ccccc2)n1-c1ccccc1 | -52%
58 | O=C(NCCCl)Nc1c2ccccc2nc2ccccc12 | -1%
59 | COc1ccccc1NC(=O)/C(=C/c1ccccc1)C(C)=O | -2%

Row | SMILES | growth inhibition
60 | Oc1[nH]c2ccccc2c1N=NC(=S)NCc1ccccn1 | 3%
61 | c1cc2c(cc1CCCCCCCCCCc1ccc3c(c1)CCC3)CCC2 | -6%
62 | C=Cc1ccccc1C1(O)C=CC(OC)(OC)C=C1 | 8%
63 | CN(C)CC1CCc2c(ccc3ccccc23)C1=O (stereo not drawn) | 19%
64 | CCCCC(C)(C)OC(=O)Nc1ccc(Br)cc1 | -8%
65 | O=C(Nc1ccc(F)c(Cl)c1)Oc1ccc(Br)cc1Br | -2%
66 | CCO/C=C1\N=C(C(O)(c2ccc(Cl)cc2)c2ccc(Cl)cc2)OC1=O | 13%
67 | O=C1c2ccccc2C(O)(c2ccccc2)c2c(Cl)cccc21 (stereo not drawn) | -5%
68 | Nc1ccccc1-c1nc2c(ccc3ccccc32)[nH]1 | -3%
69 | CCCCCCCCCCCCCCNCCN | 84% (active)
70 | CC(C)CCCC(C)C1CCC2C3CC=C4OC(=O)CCC4(C)C3CCC12C (stereo not drawn) | -1%
71 | CC(Br)C(=O)c1ccc2cc(Cl)c3ccccc3c2c1 (stereo not drawn) | 0%
72 | N#CSc1ccc2nc(NCO)sc2c1 | 12%
73 | c1ccc2c3[nH]c(c2c1)=Nc1ccc(cc1)-c1nc2ccc(cc2o1)N=c1[nH]c(c2ccccc12)=Nc1ccc2nc(oc2c1)-c1ccc(cc1)N=3 | 31%
74 | CCOc1ccc2nc(NC(=O)c3c/c(=N\NC(=O)C[N+](C)(C)C)c4ccc(O)cc4o3)sc2c1 | 62%
75 | C[C@@H]1CC=C[C@@H](NC(=O)OCc2ccccc2)[C@H]1C=O | -18%
76 | O=C(/C=C/c1cccc([N+](=O)[O-])c1)CCl | 14%
77 | CCC[CH2][Sn]([CH2]CCC)([O]C(=O)c1cccc(F)c1F)[O]C(=O)c1cccc(F)c1F | 62%
78 | O=C(O)CCC(=O)NNc1ccccc1 | 14%
